Screening results (PubChem BioAssay)
Tau filament bind = binds recombinant human tau filaments. P10636. recombinant tau filaments, thioflavin S fluorescence, 15 h; filaments grown with octadecylsulfate alongside compound. Potency, µM (highest dose often 57.1 µM). 71,000 compounds, 2% hits;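 further: actives lower thioflavin S fluorescence by blocking filaments or displacing dye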
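His-tagged recombinant human tau (exons 2, 3 and 10 included), 1 uM, was induced to fibrillize by 30 uM sodium octadecylsulfate with compound present. After 15 h at 37 C, thioflavine S fluorescence (ex 450, em 510 nm) was read.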
ERK AVP inh = inhibitors of vasopressin-stimulated ERK signaling pathway; HEK293-V1b, vasopressin-stimulated pERK AlphaScreen; Potency, µM (doses to about 57.5 µM), most hits filed as inhibitors; 72,000 compounds, 0.99% hits; further: nearly all actives have a fitted effect of over 55% in size
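HEK293 cells stably expressing V1b receptor, preincubated 30 min at 37 °C with compound, then stimulated 5 min with 25 nM vasopressin. Phospho-ERK by AlphaScreen SureFire after 5 h RT; normalized to DMSO and vasopressin; AC50 by Hill fit.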
Caspase-7 inhib = caspase-7 (human) inhibition, allosteric or competitive | recombinant caspase-7, Ac-DEVD-AFC fluorescence rate | Potency, µM (titrated, usually from 57.5 µM), usual class: inhibitors | 75,000 compounds, 0.02% hits; active means well fitted inhibition curve with a large enough effect in the main read-out, with a control signal flat, not every such curve was filed as active; inconclusive means small, poorly fitted or top-dose-only effect, or a change in a side signal
Target sequence (P55210 24-198 limits assumed): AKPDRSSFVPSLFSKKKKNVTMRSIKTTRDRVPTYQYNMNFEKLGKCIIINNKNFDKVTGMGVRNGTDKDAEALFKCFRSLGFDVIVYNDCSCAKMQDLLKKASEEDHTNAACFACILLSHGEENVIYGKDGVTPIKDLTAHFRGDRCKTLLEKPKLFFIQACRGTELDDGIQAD
Target sequence (P55210 207-303 limits assumed): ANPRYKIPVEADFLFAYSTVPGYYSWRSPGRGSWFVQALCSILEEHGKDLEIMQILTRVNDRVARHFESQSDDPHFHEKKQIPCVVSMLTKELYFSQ
ALOX15 inhib = blocks human 15-lipoxygenase activity; purified 15hLO-1, xylenol orange hydroperoxide absorbance; Potency, µM (titrated, usually from 57.1 µM), most hits filed as inhibitors; 74,000 compounds, 1.4% hits; AID 887; further: nearly all actives have a fitted effect of over 55% in size
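Inhibition is scored from a chromogenic endpoint. After 15 min enzyme-compound contact, arachidonic acid (50 uM final) reacts 6 min with 40 nM 15hLO-1 at room temperature, then Fe-XO reagent is added for 30 min and absorbance ratio recorded.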
Casp1 inh = blocks human caspase-1 allosterically or competitively | Potency, µM (titrated, usually from 57.5 µM), actives largely listed as inhibitors | Caspase-1 enzyme, Ac-WEHD-AFC fluorogenic rate | 75,000 compounds, 0.03% hits
Target sequence (P29466 120-297 limits assumed): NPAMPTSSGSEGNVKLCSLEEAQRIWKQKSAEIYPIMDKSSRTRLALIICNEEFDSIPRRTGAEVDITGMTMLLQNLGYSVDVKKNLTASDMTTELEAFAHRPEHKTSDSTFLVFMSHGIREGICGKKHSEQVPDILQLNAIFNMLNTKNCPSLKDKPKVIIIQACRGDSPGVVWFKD
Target sequence (P29466 317-404 limits assumed): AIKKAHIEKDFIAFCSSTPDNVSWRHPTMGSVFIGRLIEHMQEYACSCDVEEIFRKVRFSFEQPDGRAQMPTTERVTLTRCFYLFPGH
Hits are given with their value; – = inactive; ? = inconclusive; · = no result given; ! = a repeat was not active; [ ] = remark or other dose. In the library only some 3.9% were active in any assay of this set; here they are far more common. Unless noted, the call rests on the fitted dose curve; in most records, active means well fitted curve in the direction sought with a large enough effect; inconclusive means small, poorly fitted or top-dose-only effect, or another doubt; inactive means no such curve, though single readings can be large; an effect the other way counts as inactive or inconclusive.

SMILES	Tau filament bind	ERK AVP inh	Caspase-7 inhib	ALOX15 inhib	Casp1 inh
CN1CCCC2(CCN(S(=O)(=O)c3ccccc3)CC2)C1	–	–	–	–	–
C=CCOc1ccccc1/C=c1\sc2nc(=O)c(C)nn2c1=O	25µM	–	–	–	–
O=c1c(-c2cc(F)cc(F)c2)nc2cnc(N3CCOCC3)nc2n1-c1ccccc1	–	–	?	–	·
CCOC(=O)CSC1=C(C#N)C(c2ccccc2)C(C(C)=O)=C(C)N1 (configuration not stated)	–	–	–	–	–
CC(=O)Nc1ccccc1-c1nc2ccc(C(=O)N3CCN(c4ccccc4)CC3)cc2[nH]c1=O	15.8µM	?	–	–	–
CCC[C@@H]1C[C@@]1(CCC)[C@@H](NC(=O)Oc1ccccc1)c1ccc(C(=O)OC)cc1	?	–	–	–	–
O=C1NC(c2cccs2)Nc2sc3c(c21)CCCC3 (configuration not stated)	2.5µM	?	–	25µM	–
O=C(c1cc(-n2cnnc2)ccc1Cl)N1CCN(c2nc(-c3ccccc3)cs2)CC1	–	25µM	–	–	–
CO[C@H]1COC(=O)[C@H](C)COC(=O)[C@@H](Cc2ccccc2)NC(=O)C/C=C\[C@H]1C	·	–[11.5 µM]	–[11.5 µM]	–[11.4 µM]	–[11.5 µM]
Nc1nc(-c2c[nH]c3ccccc23)cs1	25.1µM	–	–	?	–
Cc1ccc2[nH]c(=O)c(CN(CCc3ccccc3)C(c3nnnn3Cc3ccco3)C(C)C)cc2c1 (configuration not stated)	–	–	–	?	?
Cc1cccc(CNc2cc(-c3c(C)noc3C)ncn2)c1	–	–	–	–	–
COc1ccc(N2CCN(C(=O)c3ccc4nc(N5CCCCC5)sc4c3)CC2)cc1	–	?	–	–	–
CC1(C)S[C@@H]2[C@H](NC(=O)C3(N)CCCCC3)C(=O)N2[C@@H]1C(=O)O	–[11.4 µM]	–[11.5 µM]	–[11.5 µM]	–[11.4 µM]	–[11.5 µM]
O=c1c(-c2cc(F)cc(F)c2)nc2cnc(N3CCNCC3)nc2n1-c1ccccc1	4µM	–	?	–	·
Cc1ccc2cc3c(N)c(C(=O)N4CCOCC4)sc3nc2c1	–	–	–	–	–
CCOC(=O)c1ccc(-n2c(=S)sc3c(=O)[nH]c(C)nc32)cc1	–	–	–	10µM	–
C[C@@]12CC[C@@H]3[C@@H](CC[C@H]4C[C@@H](O)CC[C@]43C)[C@H]1CC[C@@H]2c1cc(C(F)(F)F)n[nH]1	–[11.4 µM]	–[11.5 µM]	–[11.5 µM]	?	–[11.5 µM]
c1cc2c3c(c1)c1c(n3CCNC2)CCCC1	32µM	?	–	?	–
COC(=O)[C@@]1(Cc2ccc(OC)cc2)[C@H]2c3cc(C(=O)N(C)C)n(Cc4ccc(C(F)(F)F)nc4)c3C[C@H]2CN1C(=O)c1ccccc1	–	–	–	·	–
CCOC(=O)[C@]1(CC(=O)O)CCCC1=O	–[11.4 µM]	–[11.5 µM]	–[11.5 µM]	–[11.4 µM]	–[11.5 µM]
COc1ccccc1CC(Cc1nc2ccccc2[nH]1)c1nc2ccccc2[nH]1 (configuration not stated)	·	32µM	–	–	–
Nc1c(C(=O)N2CCCCC2)sc(=S)n1-c1ccccc1	–	?	–	10µM	–
c1ccc2c(c1)ncn2CCn1cnc2ccccc21	–	–	–	–	–
O=C(c1ccc(Br)o1)N1CCN(c2ccc3nnc(-c4ccccc4)n3n2)CC1	–	–	–	16µM	–
SMILES	Tau filament bind	ERK AVP inh	Caspase-7 inhib	ALOX15 inhib	Casp1 inh
COc1ccc(N2CCN(CCCNC(=O)CC3Oc4ccc(C)cc4NC3=O)CC2)cc1 (configuration not stated)	25µM	–	–	–	–
Cc1cc(N2CCOCC2)c2c(N)c(C)cc(C)c2n1	16µM	–	–	–	–
COc1cc(N=c2ssnc2Cl)cc(OC)c1OC	–	–	–	3.2µM	–
CN(C)C(=O)c1ccc(-c2ccc3ncnc(N(C)Cc4ccco4)c3c2)cc1	–	?	–	–	–
CCCCCCCCCCCCCCCCOC[C@@H](COCC(F)(F)F)OP(=O)(O)OCO	–	·	·	·	·
Oc1ccc(-c2nc(-c3ccc(F)cc3)c(-c3ccncc3)[nH]2)cc1	?	7.9µM	–	?	–
Cc1ccc(/C=N/c2sc3c(c2C#N)CCCCC3)o1	–	?	–	25µM	?
Cc1ccc(OC2C(O)COC2/C=C/C#Cc2ccc(C(C)(C)C)cc2)cc1 (configuration not stated)	·	–[11.5 µM]	–[11.5 µM]	3.2µM!	–[11.5 µM]
Cc1ccc(NC(=O)C2CCN(S(=O)(=O)c3cccc4cccnc34)CC2)nc1	–	32µM	–	?	–
O=C(O)CNC(=O)c1ccc(CO)o1	–	–	–	–	–
Nc1cc(CN2C(=O)c3ccccc3C2=O)cc(Cl)c1O	–	–	–	10µM	–
Cc1noc(C)c1-c1cc(NC2CCNCC2)ncn1	–	–	–	16µM	–
O=C(Nc1ccc(Cl)cc1C(=O)Nc1ccccn1)c1ccco1	–	–	–	0.16µM	–
CCCCCCCCCCCCCCCC(=O)NC(C)C	?	–	–	–	–
CN(C)c1ccc(NC(=O)c2ccc(COc3cccc(Cl)c3)o2)cc1	7.94µM	?	–	–	–
Cc1cc(Nc2ccc(N=Nc3ccc(O)c4ncccc34)cc2)nc(C)n1	–[11.4 µM]	–[11.5 µM]	–[11.5 µM]	–[11.4 µM]	–[11.5 µM]
COc1cc(C(=O)Nc2nnc(-c3sccc3C)s2)cc(OC)c1OC	–	–	–	20µM	?
CC(C)Oc1cc(O)c2c(c1)OCC=C2CCC(=O)O	–[11.4 µM]	–[11.5 µM]	–[11.5 µM]	–[11.4 µM]	–[11.5 µM]
COCCNC(=O)C(C#N)c1nc2ccccc2nc1N1CCCCCC1 (configuration not stated)	–	–	?	?	·
CC1(C)CC(=O)C2=C(C1)OC1=C(C(=O)CC(C)(C)C1)C2c1ccc(O)cc1O	–[11.4 µM]	10µM	–	3.16µM	–
COc1ccc(-c2cc(C(F)(F)F)nc(NCc3ccco3)n2)cc1OC	–	–	–	?	–
CCSc1ccccc1C(=O)Nc1cc(C)on1	–	–	–	12.6µM	–
CCOC(=O)C1=C(C)NC(C)=C(C(=O)OC)[C@@H]1c1cccc([N+](=O)[O-])c1	–	–	–	–	–
OC[C@H]1O[C@@H](O[C@@H]2[C@@H](CO)O[C@](O)(CO)[C@H]2O)[C@H](O)[C@@H](O)[C@H]1O	·	–	–	–	–
O=c1c(-c2ccc(Cl)cc2)nc2cnc(N3CCNCC3)nc2n1-c1ccccc1	3.2µM	?	?	–	·
SMILES	Tau filament bind	ERK AVP inh	Caspase-7 inhib	ALOX15 inhib	Casp1 inh
CC(=O)C1=C(C)NC(SCC(=O)c2ccccc2)=C(C#N)C1CC(C)C (configuration not stated)	–	–	–	4µM	–
CCCCOC(=O)C(C#N)c1nc2ccccc2nc1N1CCN(Cc2ccc3c(c2)OCO3)CC1 (configuration not stated)	0.4µM	–	–	–	–
C[C@@H]1CC[C@@H]2C(=O)N3[C@@H](CC[C@@H](C)[C@@H]3c3ccc(-c4ccco4)cc3)C(=O)N2[C@H]1c1ccc(-c2ccco2)cc1	·	–[11.5 µM]	–[11.5 µM]	–[11.4 µM]	–[11.5 µM]
COC(=O)C1=C(C)NC(C)=C(C(=O)OCCN(C)Cc2ccccc2)[C@@H]1c1cccc([N+](=O)[O-])c1	31.6µM	–	–	–	–
Cc1cc(O)c(C=O)c2c1C(=O)Oc1c(COC(=O)/C=C/C(=O)O)c(O)c(C(=O)O)c(C)c1O2	·	–	–	?	–
S=c1nc(-c2nc(=S)[nH]c3c2CCCCCCCCCC3)c2c([nH]1)CCCCCCCCCC2	–[11.4 µM]	–[11.5 µM]	–[11.5 µM]	–[11.4 µM]	–[11.5 µM]
